Data reported in PubChem BioAssay (NCATS).
“And” between values parts separate entries of the source, which are not always exact repeats. Identical values can stand only once. Results filed as inconclusive are left out. A call without a number means that no potency is given here. Values without a mark were called inactive. The source made the active and inactive calls. Calls come from the whole dose curve; as a rule, active = well fitted curve in the direction sought with a large enough effect; inconclusive = small, poorly fitted or top-dose-only effect, or another doubt; inactive = no such curve, though single readings can be large; an effect the other way counts as inactive or inconclusive. Where a SMILES comes first, the peptide text is derived from it.

Tests used:
[1] = molecular target: Cytochrome P450 3A7 (Homo sapiens) (UniProt P24462); assay: Cytochrome P450 family 3 subfamily A member 7 (CYP3A7) small molecule antagonists: luciferase biochemical qHTS assay (AID 1963596); note: nearly all actives have a fitted effect of over 40% in size
Sequence of Cytochrome P450 3A7 (Homo sapiens) (P24462 whole entry, looked up): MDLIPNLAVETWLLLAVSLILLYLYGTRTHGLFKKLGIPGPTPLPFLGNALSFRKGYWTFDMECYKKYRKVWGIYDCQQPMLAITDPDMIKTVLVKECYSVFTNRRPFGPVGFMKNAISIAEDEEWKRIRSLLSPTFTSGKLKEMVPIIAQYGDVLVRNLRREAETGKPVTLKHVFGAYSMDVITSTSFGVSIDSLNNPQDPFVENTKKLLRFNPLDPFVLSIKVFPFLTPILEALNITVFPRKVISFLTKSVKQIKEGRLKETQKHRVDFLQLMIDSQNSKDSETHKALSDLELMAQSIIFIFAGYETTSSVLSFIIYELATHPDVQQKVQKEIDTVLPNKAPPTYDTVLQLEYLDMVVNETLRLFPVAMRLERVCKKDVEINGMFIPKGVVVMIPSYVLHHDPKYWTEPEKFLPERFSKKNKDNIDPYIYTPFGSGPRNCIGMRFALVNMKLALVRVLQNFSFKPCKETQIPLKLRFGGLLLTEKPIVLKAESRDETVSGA
How it was run: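 P450-Glo luminescent assay: CYP3A7 enzyme converts a proluciferin substrate to luciferin, detected by luciferase reagent; light proportional to activity. Compounds in DMSO preincubated 10 min with enzyme-substrate mix at room temperature, then NADPH regeneration added for 1 h.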

[2] = Viability qHTS for spleen associated tyrosine kinase inhibitor (SYKi) naive MV4-11 cells (AID 1963823); note: nearly all actives have a fitted effect of over 40% in size; note: potency is the fitted concentration of half-maximal effect
How it was run: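 In this viability screen, compounds acted on SYK inhibitor naive MV4-11 cells for three days (72 hr, 37 C). Remaining viable cells were measured by CellTiter-Glo luminescence following a 10 min room-temperature development.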

[3] = Viability qHTS for spleen associated tyrosine kinase inhibitor (SYKi) drug resistant MV4-11 cells (AID 1963824); note: nearly all actives have a fitted effect of over 35% in size; note: potency is the fitted concentration of half-maximal effect
How it was run: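 SYK inhibitor-resistant MV4-11 AML cells, 500 per well, added to predispensed compounds and incubated 72 hr at 37 C, 5% CO2. Viability measured by CellTiter-Glo luminescence after 10 min at room temperature.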

[4] = Cellular viability qHTS for adrenocortical cancer (ACC) cell line SW-13 (AID 1963989); details: SW-13 ACC cells viability, CellTiter-Glo, 48 h; activity (max response): active compounds read low;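 note: cells grown in serum-free medium with ITS supplement; nearly all actives have a fitted effect of over 65% in size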
How it was run: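 Viability was read as CellTiter-Glo luminescence after 48 h compound treatment (up to 46 uM final) of SW-13 cells grown serum-free; titration curves were fit with a four-parameter logistic model to give IC50 and efficacy.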

[5] = Cellular viability qHTS for adrenocortical cancer (ACC) cell line NCI-H295R (AID 1963990); note: nearly all actives have a fitted effect of over 60% in size
How it was run: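 CellTiter-Glo ATP luminescence, read 48 h after compound addition, measured viability of NCI-H295R adrenocortical cells grown serum-free with ITS. Final concentrations spanned up to 46 uM. Data normalized to DMSO and doxorubicin, fitted for IC50 and maximal response.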

| Compound | Potency [1] | Potency [2] | Potency [3] | activity (max response) [4] | Potency [5] | activity change, negative = inhibition [1] | viability (% of control) [2] | viability, % of control [3] | activity change, negative = viability loss [5] |
| --- | --- | --- | --- | --- | --- | --- | --- | --- | --- |
| CCN(CC)CCNC(=O)c1cc(S(C)(=O)=O)ccc1OC | inactive | inactive | inactive | 12.2% | inactive |  |  |  |  |
| O=c1cc[nH]c(=O)[nH]1 | inactive | inactive | inactive | 7.94% | inactive |  |  |  |  |
| CC(=O)Nc1cccc(O)c1 | inactive | inactive | inactive | -1.77% | inactive |  |  |  |  |
| CC(=O)N[C@@H](CS)C(=O)O | inactive | inactive | inactive | 15.1% | inactive |  |  |  |  |
| CCCCCC[C@@H](CCC)C(=O)O | inactive | inactive | inactive | 6.05% | inactive |  |  |  |  |
| O=C(CN1CCNCC1)NC1CCCCC1 | inactive | inactive | inactive | -8.69% | inactive |  |  |  |  |
| O=[N+]([O-])c1cncn1CCN1CCOCC1 | inactive | inactive | inactive | 13.4% and -13.9% | inactive |  |  |  |  |
| CCN1CCCC1CN (stereo not given) | inactive | inactive | inactive | -2.8% | inactive |  |  |  |  |
| O=C(/C=C/c1ccc(O)c(O)c1)O[C@@H]1C[C@@](OC(=O)/C=C/c2ccc(O)c(O)c2)(C(=O)O)C[C@@H](O)[C@@H]1O | inactive | inactive | inactive | 4.38% | inactive |  |  |  |  |
| Oc1ccc(Cl)c2cccnc12 | inactive | inactive | inactive | 4.85% | inactive |  |  |  |  |
| CCC(=O)Nc1ccc(O)cc1 | inactive | inactive | inactive | 0.747% | inactive |  |  |  |  |
| CCn1cc(C(=O)O)c(=O)c2cnc(N3CCNCC3)nc21 | inactive | inactive | 2990 nM (active) | 3.41% | inactive |  |  |  |  |
| CN(C)CCOC(=O)COc1ccc(Cl)cc1 | inactive | inactive | inactive | 4.85% | inactive |  |  |  |  |
| CCN(CC)C(=O)Nc1ccc(OCC(O)CNC(C)(C)C)c(C(C)=O)c1 (stereo not given) | inactive | inactive | inactive | 12% | inactive |  |  |  |  |
| CC(C)NNC(=O)c1ccncc1 | inactive | inactive | inactive | 1.43% | inactive |  |  |  |  |
| O=C1NCC2(CCN(CCc3ccccc3)CC2)O1 | inactive | inactive | inactive | 4.78% | inactive |  |  |  |  |
| NCCC(O)(P(=O)(O)O)P(=O)(O)O | inactive | inactive | inactive | 6.05% | inactive |  |  |  |  |
| CC(C)NC[C@@H](O)COc1ccc(CC(N)=O)cc1 | inactive | inactive | inactive | 7.4% | inactive |  |  |  |  |
| C=CCN1CCc2nc(N)sc2CC1 | inactive | inactive | inactive | 1.2% | inactive |  |  |  |  |
| Cn1c(=O)c2c(ncn2CC2OCCO2)n(C)c1=O | inactive | inactive | inactive | 8.06% and -6.96% | inactive |  |  |  |  |
| O=C(O)C1CCC1 | inactive | inactive | inactive | 11.6% | inactive |  |  |  |  |

| Compound | Potency [1] | Potency [2] | Potency [3] | activity (max response) [4] | Potency [5] | activity change, negative = inhibition [1] | viability (% of control) [2] | viability, % of control [3] | activity change, negative = viability loss [5] |
| --- | --- | --- | --- | --- | --- | --- | --- | --- | --- |
| O=C(O)CP(=O)(O)O | inactive | inactive | inactive | 1.41% | inactive |  |  |  |  |
| COC(=O)c1ccc(O)cc1 | inactive | inactive | inactive | 11.5% | inactive |  |  |  |  |
| O=c1ccn([C@@H]2O[C@H](CO)[C@@H](O)[C@H]2O)c(=O)[nH]1 | inactive | inactive | inactive | -5.6% | inactive |  |  |  |  |
| Cc1cc(-c2cc(OC(=O)c3ccccc3)ccc2Cl)cc2nnc(Nc3ccc(OCCN4CCCC4)cc3)nc12 | inactive | 2000 nM (active) | 1590 nM (active) | 9.34% | inactive |  |  |  |  |
| CC(=O)CCC(=O)O | inactive | inactive | inactive | 9% | inactive |  |  |  |  |
| CC(C)(C)c1nnc(NS(=O)(=O)c2ccccc2)s1 | inactive | inactive | inactive | 4.7% | inactive |  |  |  |  |
| CC(=O)NC(=O)c1ccccc1O | inactive | inactive | inactive | -23.9% | inactive |  |  |  |  |
| CC1(C)S[C@@H]2[C@H](NC(=O)[C@H](N)c3ccccc3)C(=O)N2[C@H]1C(=O)O | inactive | inactive | inactive | 9.26% | inactive |  |  |  |  |
| [O-][n+]1cccc(/C(Cl)=N/OC[C@@H](O)CN2CCCCC2)c1 | inactive | inactive | inactive | 9.86% | inactive |  |  |  |  |
| O=C(O)[C@H](CC(=O)N1C[C@H]2CCCC[C@H]2C1)Cc1ccccc1 | inactive | inactive | inactive | 1.52% | inactive |  |  |  |  |
| C[N+](C)(C)CCCCCCCCCC[N+](C)(C)C | inactive | inactive | inactive | 14.5% | inactive |  |  |  |  |
| C#CC(C)(CC)OC(=O)c1ccccc1C(=O)O (stereo not given) | inactive | inactive | inactive | 8.16% | inactive |  |  |  |  |
| C[N+](C)(C)CC(O)CC(=O)[O-] (stereo not given) | inactive | inactive | inactive | -6.62% | inactive |  |  |  |  |
| NC(=O)c1cn(Cc2c(F)cccc2F)nn1 | inactive | inactive | inactive | 10.9% | inactive |  |  |  |  |
| O=C(O)C(=O)Nc1cccc(-c2nn[nH]n2)c1 | inactive | inactive | inactive | 14.5% and 11% | inactive |  |  |  |  |
| COc1ccc2c(c1)c1c3n2CCN(C)C3=NCC1 | inactive | inactive | inactive | 0.0191% | inactive |  |  |  |  |
| CC(=O)Nc1ccc(S(=O)(=O)Nc2cc(C)on2)cc1 | inactive | inactive | inactive | 11.6% | inactive |  |  |  |  |
| Cc1scc2c1N(C(=O)CN1CCN(C)CC1)c1ccccc1NC2=O | inactive | inactive | inactive | 2.88% | inactive |  |  |  |  |
| CN=C(NC#N)Nc1ccc(C2=NNC(=O)CC2C)cc1 (stereo not given) | inactive | inactive | inactive | -6.43% | inactive |  |  |  |  |
| CN(C(=O)C(Cl)Cl)c1ccc(OC(=O)c2ccco2)cc1 | inactive | inactive | inactive | -5.24% | inactive |  |  |  |  |
| C[C@H]1C[C@H](O)c2ccsc2S1(=O)=O | inactive | inactive | inactive | 10.4% | inactive |  |  |  |  |

| Compound | Potency [1] | Potency [2] | Potency [3] | activity (max response) [4] | Potency [5] | activity change, negative = inhibition [1] | viability (% of control) [2] | viability, % of control [3] | activity change, negative = viability loss [5] |
| --- | --- | --- | --- | --- | --- | --- | --- | --- | --- |
| O=C1O[C@H]([C@@H](O)CO)C(O)=C1O | inactive | inactive | inactive | 0.904% | inactive |  |  |  |  |
| C=CCNC(N)=S | inactive | inactive | inactive | 13% | inactive |  |  |  |  |
| O=C(O)CCNC(=O)c1ccccc1 | inactive | inactive | inactive | 1.23% | inactive |  |  |  |  |
| OCCCc1ccccc1 | inactive | inactive | inactive | 4.32% | inactive |  |  |  |  |
| COC(=O)c1ccc(NC(C)=O)cc1OC | inactive | inactive | inactive | -6.56% | inactive |  |  |  |  |
| O=C(O)/C=C\C(=O)O | inactive | inactive | inactive | 6.23% | inactive |  |  |  |  |
| CCOC(=O)c1ccc(OCCN2C[C@H](O)[C@@H](O)[C@H](O)[C@H]2CO)cc1 | inactive | inactive | inactive | -1.86% | inactive |  |  |  |  |
| CC[C@H](C)[C@H](N)C(=O)O | inactive | inactive | inactive | 4.01% | inactive |  |  |  |  |
| C[C@@H]1CC[C@@]2(OC1)O[C@H]1C[C@H]3[C@@H]4CC[C@H]5C[C@@H](O)CC[C@]5(C)[C@H]4CC(=O)[C@]3(C)[C@H]1[C@@H]2C |  |  |  | 5.1% |  | -8.63% [at 4.83 µM] | 83.6% [at 4.97 µM] | 73.5% [at 4.97 µM] | -14.3% [at 3.81 µM] |
| O=C(Cn1ccnc1[N+](=O)[O-])NCCO | inactive | inactive | inactive | 10.4% | inactive |  |  |  |  |
| COC(=O)c1cccnc1 | inactive | inactive | inactive | 5.78% | inactive |  |  |  |  |
| O=C(O)Cc1cccc(-c2cc(CCCCCCc3ccc(O[C@H]4O[C@H](CO)[C@@H](O)[C@H](O)[C@@H]4O)c(-c4cccc(CC(=O)O)c4)c3)ccc2O[C@H]2O[C@H](CO)[C@@H](O)[C@H](O)[C@@H]2O)c1 |  |  |  | 8.49% |  | -19.9% [at 0.91 µM] | 99.5% [at 0.588 µM] | 113% [at 0.588 µM] | -4.2% [at 0.587 µM] |
| CCOC(=O)[C@H](CCc1ccccc1)N[C@@H](C)C(=O)N1CCC[C@H]1C(=O)O | inactive | inactive | inactive | 11.5% and -12% | inactive |  |  |  |  |
| N=C(N)N1CCc2ccccc2C1 |  |  |  | -5.8% |  | 2.18% [at 4.83 µM] | 81.1% [at 4.97 µM] | 96.6% [at 4.97 µM] | -6.61% [at 3.81 µM] |
| Cc1c(C(=O)NCCO)[n+](=O)c2ccccc2n1[O-] | inactive | inactive | inactive | 7.59% | inactive |  |  |  |  |
| CCCNC(C)C(=O)Nc1c(C)csc1C(=O)OC (stereo not given) | inactive | inactive | inactive | 8.19% | inactive |  |  |  |  |
| CCOC(=O)OC(C)OC1=C(C(=O)Nc2ccccn2)N(C)S(=O)(=O)c2ccccc21 (stereo not given) | inactive | inactive | inactive | 1.88% | inactive |  |  |  |  |
| CN(C)CC/C=C1/c2ccccc2COc2ccc(CC(=O)O)cc21 | inactive | inactive | inactive | 1.77% and 7.73% | inactive |  |  |  |  |
| CC(=O)N[C@@H](CO)C(=O)N[C@@H](CC(=O)O)C(=O)N[C@@H](CCCCN)C(=O)N1CCC[C@H]1C(=O)O (Ac-SDKP-OH) | inactive | inactive | inactive | 0.638% | inactive |  |  |  |  |
| O=C(O)Cc1ccc(-c2ccccc2)cc1 | inactive | inactive | inactive | 3.26% | inactive |  |  |  |  |
